The results in this text go back to the supplement of paper PMC9950053.

Counter-ions that a name gives are not always drawn.

The subject of this test is Danio rerio larvae (5 dpf). Briefly: startle (activity period 16 minus period 15, 20-s interval sound) minus DMSO control (percentage points); higher = stronger startle response than DMSO larvae. Particulars: 10 µM; exposure time: 3 h pre-incubation + 3 h imaging. On the procedure:
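Wild-type 5 dpf zebrafish larvae (n=48 per drug, 96-well plates, 28.5 °C) were exposed to Tocris FDA-approved library compounds at 10 µM (0.1% DMSO) for 3 h before and 3 h during imaging. Images were taken every 6 s during visual (moving coloured lines) and acoustic stimuli, and larvae were tracked with the DeepLabCut-based Z-LaP Tracker. Each behavioural measure is the treated-group mean minus the DMSO vehicle control mean (n=844), in percentage points. This mapping covers compounds with 4-character plate codes.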
Turning to `COc1cc2c(cc1OC)C1CC(=O)C(CC(C)C)CN1CC2` (stereo unspecified) [Tetrabenazine], the startle was -4.98.

For the compound `C=CCN1C[C@H](C(=O)N(CCCN(C)C)C(=O)NCC)C[C@@H]2c3cccc4[nH]cc(c34)C[C@H]21` [Cabergoline], the startle was -9.97.

In the case of `CCN(C)C(=O)Oc1cccc([C@H](C)N(C)C)c1` [Rivastigmine tartrate], the startle came to 5.22.

On to `C=C1C[C@@H]2[C@H](CC[C@]3(C)C(=O)CC[C@@H]23)[C@@]2(C)C=CC(=O)C=C12` [Exemestane], for which the startle came out at 1.86.

On to `CC(C)C[C@H]1C(=O)N2CCC[C@H]2[C@]2(O)O[C@](NC(=O)[C@@H]3C=C4c5cccc6[nH]c(Br)c(c56)C[C@H]4N(C)C3)(C(C)C)C(=O)N12` [Bromocriptine mesylate], for which the startle is -8.86.

On to `CN1C[C@H](C(=O)N[C@]2(C)O[C@@]3(O)[C@@H]4CCCN4C(=O)[C@H](Cc4ccccc4)N3C2=O)C[C@@H]2c3cccc4[nH]cc(c34)C[C@H]21` [Dihydroergotamine mesylate], for which the startle came out at 6.26.

For the compound `Cc1cccc([C@H](C)c2c[nH]cn2)c1C` [Dexmedetomidine hydrochloride], the startle was 9.98.

For the compound `CC[C@@H](C(N)=O)N1CCCC1=O` [Levetiracetam], the startle was determined as 1.63.

As to `CC(O)(CS(=O)(=O)c1ccc(F)cc1)C(=O)Nc1ccc(C#N)c(C(F)(F)F)c1` (stereo unspecified) [Bicalutamide], the startle was found to be 0.428.

`N[C@@H]1C[C@H]1c1ccccc1` [Tranylcypromine hydrochloride]: the startle is -9.63.

In the case of `O=c1[nH]c2ccccc2n1C1CCN(CCCC(c2ccc(F)cc2)c2ccc(F)cc2)CC1` [Pimozide], the startle amounted to 0.33.
